Measured values taken from PubChem BioAssay.
The source made the active and inactive calls.

Legend:
Albumin (Bos taurus) = Albumin (Bos taurus) (UniProt P02769); assay: compounds binding labelled BSA control protein – biochemical, small-molecule microarray, Alexa647 label, 635/667 nm fluorescence, artefact control for SMM control protein annotation, profiling panel (AID 1118); details: BSA-A647 binding, fluorescence 635 nm, higher = more signal;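 also: score merges 667 nm emission intensity and signal-to-noise per printed compound spot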
Albumin (Bos taurus), sequence (P02769 whole entry, looked up): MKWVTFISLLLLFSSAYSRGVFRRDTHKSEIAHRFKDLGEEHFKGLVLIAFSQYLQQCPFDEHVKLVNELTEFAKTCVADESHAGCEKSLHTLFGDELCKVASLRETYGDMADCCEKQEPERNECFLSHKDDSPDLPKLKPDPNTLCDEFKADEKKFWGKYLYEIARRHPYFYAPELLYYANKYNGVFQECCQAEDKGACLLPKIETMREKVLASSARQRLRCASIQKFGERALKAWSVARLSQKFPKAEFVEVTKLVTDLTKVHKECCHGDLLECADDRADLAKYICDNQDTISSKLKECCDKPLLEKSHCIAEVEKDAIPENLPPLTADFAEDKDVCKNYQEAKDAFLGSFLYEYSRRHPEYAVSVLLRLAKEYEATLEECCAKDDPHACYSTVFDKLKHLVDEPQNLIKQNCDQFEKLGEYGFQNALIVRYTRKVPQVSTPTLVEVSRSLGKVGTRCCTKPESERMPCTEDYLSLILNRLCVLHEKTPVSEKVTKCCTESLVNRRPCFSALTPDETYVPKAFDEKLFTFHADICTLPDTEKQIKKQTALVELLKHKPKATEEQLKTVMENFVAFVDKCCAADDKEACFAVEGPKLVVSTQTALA

[1] = probe aXIP binding to arrayed compounds – biochemical, NeuroSMM set, 635/667 nm fluorescence, primary screen (AID 1119); details: small-molecule microarray, higher = more signal, called active from +8 up or from −8 down;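 also: probe is the protein aXip251-270 applied at 1 µg/mL to compound-printed slides; binding of probe to printed compounds measured as 667 nm fluorescence plus signal to noise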
[2] = probe aNOTCH3 binding on compound microarray – biochemical, small-molecule microarray, 635/667 nm fluorescence, primary screen (AID 1120); details: higher = more signal;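 also: probe is a biotin-tagged antibody raised against NOTCH3 rather than NOTCH3 protein; score merges spot fluorescence near 667 nm with spot signal to noise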
[3] = probe aNOTCH2 binding on compound microarray – biochemical, small-molecule microarray, 635/667 nm fluorescence, primary screen (AID 1121); details: higher = more signal;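 also: score merges feature fluorescence read at 667 nm with its signal to noise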
[4] = target: Carbonic anhydrase 2 (Homo sapiens) (UniProt P00918); assay: compounds binding carbonic anhydrase 2 – biochemical, small-molecule microarray, Alexa647-labelled CAII, profiling panel (AID 1122); details: CAII-A647 binding fluorescence, higher = more signal
[5] = COS7 lysate on small-molecule microarray, probe aHis, 635 nm (AID 1123); details: COS7 cell lysate, fluorescence, higher = more signal;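 also: z-score combines 667nm fluorescence intensity with signal-to-noise per printed compound spot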
[6] = probe aLAP1 signal on lysate-treated microarray – cell lysate, small-molecule microarray, COS7 lysate, primary screen (AID 1124); details: probe aLAP1, fluorescence, higher = more signal;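 also: lysate comes from COS7 cells expressing LAP1 and is applied at 0.3 µg/mL; score merges spot fluorescence near 667 nm with signal-to-noise over triplicate slides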
Sam68 (KHDRBS1) = assay: compounds binding KHDRBS1 protein – biochemical, small-molecule microarray, 635 nm fluorescence, primary screen (AID 1125); details: higher = more signal;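 also: score merges 667 nm channel intensity with signal to noise over triplicate slides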
[7] = system: Chordin-like protein 2 (CHRDL2); assay: compounds binding chordin-like 2 – biochemical, small-molecule microarray, 635 nm fluorescence, primary screen (AID 1126); details: fluorescence 635 nm, higher = more signal;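 also: printed compound slides probed with Chrdl2 protein at 4 µg/mL for 1 h at 4 C; score merges 667 nm emission intensity with signal to noise over three replicate slides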
[8] = target: Concanavalin-A (Canavalia ensiformis) (UniProt P02866); assay: compounds binding concanavalin A lectin – biochemical, small-molecule microarray, Alexa647 label, 635 nm, artefact control for SMM control protein annotation, primary screen (AID 1127); details: ConA-A647 binding fluorescence, higher = more signal;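 also: z combines 667 nm emission intensity with signal-to-noise across three replicate slides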
Concanavalin-A (Canavalia ensiformis), sequence (P02866 whole entry, looked up): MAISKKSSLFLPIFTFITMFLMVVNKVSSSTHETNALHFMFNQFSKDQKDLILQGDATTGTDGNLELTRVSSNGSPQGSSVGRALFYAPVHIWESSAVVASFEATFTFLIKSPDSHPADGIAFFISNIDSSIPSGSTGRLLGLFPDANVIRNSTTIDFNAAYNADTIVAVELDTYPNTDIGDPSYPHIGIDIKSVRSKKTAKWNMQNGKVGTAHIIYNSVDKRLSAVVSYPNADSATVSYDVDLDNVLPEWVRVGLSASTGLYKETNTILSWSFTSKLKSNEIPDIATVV

| SMILES | composite z-score (Albumin (Bos taurus)) | composite Z-score [1] | composite z-score [2] | composite z-score [3] | composite z-score [4] | composite z-score [5] | composite z-score [6] | composite z-score (Sam68 (KHDRBS1)) | composite z-score [7] | composite z-score [8] |
| --- | --- | --- | --- | --- | --- | --- | --- | --- | --- | --- |
| CCCC=C(CCC)[C@@H](NS(=O)(=O)c1cccc(C(F)(F)F)c1)c1ccc(C(=O)OC)cc1 | -0.0532 | 0.136 (inactive) | 1.7 | 1.06 | 0.169 | 0.455 | 0.134 | 0.601 | -1.35 | 0.804 |
| COc1cc2c(cc1OC)CN(C(=O)[C@H]1[C@@H]3C(=O)O[C@@H](c4ccccc4)[C@@H](c4ccccc4)N3[C@@H](c3ccccc3OCCO)[C@]13C(=O)Nc1ccc(C#CC4(O)CCCCCC4)cc13)CC2 | 0.168 | 0.267 (inactive) | -0.0043 | -0.0211 | 0.314 | 2.12 | 0.982 | 1.3 | 0.454 | 1.13 |
| O=C1C2C=CC(C(O)c3ccccc3)N(n3cnnc3)C2C(=O)N1Cc1ccccc1 (stereo not given) | 0.878 | 0.0912 (inactive) | 0.0562 | -0.0136 | 0.565 | 0.775 | -0.333 | -0.493 | 0.0921 | 0.161 |
| C[C@@H]1NC(=O)CC=C[C@@H](C)[C@@H]2C=C[C@H](O)[C@@H](COC(=O)[C@H](C)NC(=O)CC=C[C@@H](C)[C@@H]3C=C[C@H](O)[C@@H](COC1=O)O3)O2 | -0.942 | -0.0764 (inactive) | -0.0328 | -0.179 | -0.0551 | -0.384 | -0.0401 | -0.116 | 0.786 | -1.2 |
| CN(C)C(=O)[C@@]1(Cc2ccccc2N=[N+]=[N-])N=C(c2ccc(OCCCO)cc2)O[C@H]1c1ccccc1CN=[N+]=[N-] | 0.972 | 0.478 (inactive) | 0.293 | 0.215 | 0.622 | 3.13 | 1.12 | 1.29 | -0.393 | 1.2 |
| COc1cc([C@@H]2N[C@H](C(=O)O)Cc3c2[nH]c2ccccc32)cc(OC)c1OC | 0.1 | -0.651 (inactive) | 0.059 | -0.089 | -0.0165 | -0.0553 | 0.238 | 0.0713 | 0.475 | 0.245 |
| C=CCN1C(=O)[C@@]2(O[C@@H](CCn3cc([C@H](O)c4ccccc4)nn3)[C@H]([Si](C)(C)c3ccc(OC)cc3)[C@H]2C)c2cc(N3CCOC3=O)ccc21 | 0.0865 | 0.146 (inactive) | -0.0932 | -0.0666 | 0.614 | 1.02 | 0.0741 | 1.11 | -0.0548 | -0.559 |
| COc1ccc([Si](C)(C)[C@H]2[C@H](CCO)O[C@@]3(C(=O)N(Cc4ccc(N5CCCCC5=O)cc4)c4ccccc43)[C@@H]2C)cc1 | 0.643 | -0.247 (inactive) | 0.25 | -0.0846 | 0.596 | 1.79 | 0.109 | 1.3 | -0.0425 | 1.12 |
| CN1C(=O)C2C=CC(C(O)C3CC=CCC3)N(Nc3ccccc3)C2C1=O (stereo not given) | 0.598 | -0.442 (inactive) | 0.351 | 0.0697 | 0.715 | 2.75 | -0.147 | 1.3 | 0.912 | 0.955 |
| C=C[C@H](OC)[C@@H](OC(=O)Nc1ccc(SC)cc1)c1ccc(O)c(F)c1 | 0.661 | 1.13 (inactive) | 0.0864 | -0.182 | 0.699 | 2.82 | 0.694 | 1.24 | -0.267 | 0.187 |
| CN(C)c1ccc(C(O)C2C=CC3C(=O)NC(=O)C3N2Nc2ccc(Cl)cc2Cl)cc1 (stereo not given) | 0.667 | 0.66 (inactive) | 0.0961 | 0.046 | 0.735 | 2.51 | 0.305 | 0.708 | -0.0762 | 0.332 |
| COc1ccc(-c2ccccc2[C@@H]2N[C@H](C(=O)O)CC[C@H]2C)cc1 | -0.497 | 0.3 (inactive) | -0.0647 | -0.131 | 0.0441 | 0.711 | -0.423 | 0.297 | 0.456 | 0.301 |
| C=C(CCCC)/C(=C/C[C@@H](OC(=O)c1ccncc1)c1ccc(CO)o1)c1cnc2ccccc2c1 | 0.667 | 1.04 (inactive) | 0.382 | 0.0626 | 0.956 | 2.33 | 0.405 | 1.31 | 1.45 | 1.18 |
| CCOC(=O)C1=CC[C@@H](c2ccc(-c3ccc(OCc4ccccc4)cc3)c(OC)c2)N(S(=O)(=O)c2ccc(C)cc2)[C@H]1c1ccccc1 | 0.713 | 1.53 (inactive) | 0.349 | -0.146 | 0.469 | 1.64 | 0.87 | 1.24 | 0.0693 | 1.13 |
| NC(=O)NCC#Cc1ccc2c(c1)[C@]1(C(=O)N2)[C@H](C(N)=O)[C@H]2C(=O)O[C@H](c3ccccc3)[C@H](c3ccccc3)N2[C@@H]1c1ccccc1OCCO | 0.284 | 0.0219 (inactive) | 0.121 | -0.0762 | 0.175 | 0.841 | 0.519 | 0.978 | 0.543 | 0.936 |
| CC(C)[Si](OCC[C@H]1O[C@]2(C(=O)N(Cc3ccccc3)c3ccccc32)[C@@H](C)[C@@H]1[Si](C)(C)O)(C(C)C)C(C)C | 0.114 | -0.0745 (inactive) | 0.0026 | -0.148 | 0.191 | 0.379 | 0.0893 | 0.0631 | -0.0644 | 0.367 |
